MCF10A rereplic: A quantitative high throughput screen for small molecules that induce DNA re-replication in MCF 10a normal breast cells; MCF 10A DNA re-replication, Hoechst nuclear intensity, 48 h; Potency, µM (highest dose often 46.1 µM), hits mostly activators; 2.9% of 350,000 active; AID 624296, 2012; further: nearly all actives have a fitted effect of over 50% in size
KB-3-1 tox: qHTS assay for MDR1-selective chemotherapeutics: Primary screen using the parental adenocarcinoma cell KB-3-1. 1.4% of 400,000 active. Potency, µM (top dose mostly 46.1 µM), most hits filed as cytotoxic. KB-3-1 viability, CellTiter-Glo ATP luminescence, 72 h; further: nearly all actives have a fitted effect of over 60% in size
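Cells are dispensed, compounds pinned in, plates held at 37 °C for 72 h, then CellTiter-Glo is added and luminescence read after 10 minutes. Cell line: parental KB-3-1 in phenol-red-free DMEM, 10% FBS.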
HT1080-NT tox: qHTS for induction of synthetic lethality in tumor cells producing 2HG: qHTS for the HT-1080-NT fibrosarcoma cell line. HT-1080-NT fibrosarcoma viability, CellTiter-Glo ATP luminescence, 48 h. Potency, µM (top dose mostly 46.1 µM), actives largely listed as cytotoxic. 1.6% of 360,000 active. AID 686970, 2013;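 further: NT is the 2HG producing partner of a matched IDH1 knockdown line; nearly all actives have a fitted effect of over 55% in size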
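Compounds were tested in concentration-response format on HT-1080-NT cells for 48 hours at 37 degrees C. Cell viability came from CellTiter-Glo luminescence; curves were classified by r2, response magnitude and activity.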
KB-V1 cytotox: qHTS assay for MDR1-selective chemotherapeutics: Primary screen using the drug-selected MDR subline cells KB-V1; KB-V1 MDR cells viability, CellTiter-Glo, 72 h; Potency, µM (titrated, usually from 46.1 µM), hits mostly cytotoxic; 3.4% of 400,000 active; further: nearly all actives have a fitted effect of over 60% in size
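In this primary screen, KB-V1 cells overexpressing P-gp are incubated with library compounds (lowest to highest concentration) for 72 h at 37 degrees C before a luminescent ATP viability read.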
SW480 rerep: A quantitative high throughput screen for small molecules that induce DNA re-replication in SW480 colon adenocarcinoma cells; Potency, µM (top dose mostly 46.1 µM), actives largely listed as activators; SW480 DNA re-replication, Hoechst DNA content imaging, 48 h; 1.8% of 340,000 active; further: nearly all actives have a fitted effect of over 55% in size
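Treated cells incubate 48 hr (37 C, 5% CO2), are stained 40 min with Hoechst, and nuclear fluorescence is enumerated; a rise in nuclei with high DNA signal marks re-replication.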
HT1080 IDH1KD tx: qHTS for induction of synthetic lethality in tumor cells producing 2HG: qHTS for the HT-1080-IDH1KD cell line | AID 686971, 2013 | Potency, µM (series often up to 46.1 µM), most hits filed as cytotoxic | HT-1080 IDH1 knockdown viability, ATP luminescence, 48 h | 2% of 360,000 active
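Viability of IDH1-knockdown HT-1080 fibrosarcoma cells was assessed by CellTiter-Glo after 48 h at 37 °C with titrated compound; concentration-effect curves were classified by fit quality and response size.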
Hits are given with their value; n = inactive; u = inconclusive; x = no result given; [ ] = another dose, or the depositor's remark. In the library only some 7.9% were active in any assay of this set; here they are far more common. The call rests on the fitted dose curve; in most records, active means well fitted curve in the direction sought with a large enough effect; inconclusive means small, poorly fitted or top-dose-only effect, or another doubt; inactive means no such curve, though single readings can be large; an effect the other way counts as inactive or inconclusive.

SMILES | MCF10A rereplic | KB-3-1 tox | HT1080-NT tox | KB-V1 cytotox | SW480 rerep | HT1080 IDH1KD tx
Cc1ccc(S(=O)(=O)N2CCCN(S(=O)(=O)c3ccc(C(F)(F)F)cc3)CC2)cc1 | 7.3µM | n | n | u | n | u
CC(NO)/C(=N\O)c1cccs1 (centres undefined) | 3.7µM | n | n | n | u | n
CCC1CCCCN1S(=O)(=O)c1ccc(NC(=O)c2nc(S(C)(=O)=O)ncc2Cl)cc1 (centres undefined) | u | u | 4.6µM | u | u | 3.3µM
CN(Cc1ccc(F)cc1)S(=O)(=O)c1ccc2[nH]c(=O)[nH]c2c1 | x | n | n | n | x | n
CCNC(=O)C1(C)CCCN1C(=O)c1cc(C)on1 (centres undefined) | x | n | n | n | x | n
COc1cccc(/C=N\NC(=O)c2ccc(Cn3cc(Br)c([N+](=O)[O-])n3)o2)c1O | u | u | u | u | 0.73µM | u
COc1cccc(-n2c(C)nc3c(cnn3-c3ccc(C)c(C)c3)c2=O)c1 | x | u | x | n | x | x
CSc1ncc2[nH]c(C(O)c3ccccc3)nc2n1 (centres undefined) | n | 3.26µM | u | 8.2µM | n | n
O=C(NCc1ccc(F)cc1)C(=O)NCC1CCCN1S(=O)(=O)c1ccccc1 (centres undefined) | n | n | n | u | n | n
COc1ccc(Cn2nnnc2CN2CCC(c3nc4ccccc4s3)CC2)cc1 | u | n | n[9.24 µM] | u | n | u
CCOc1ccc(NC(=O)N(Cc2c[nH]c3ccccc23)C2CCCCC2)cc1 | x | n | x | n | x | x
CC(C)(C)c1ccc(OCCCC(=O)Nc2nnc(C3CC3)s2)cc1 | x | n | n | n | x | n
Clc1ccc(COn2c(-c3ccccc3)nc3ccccc32)cc1 | 21µM | u | n | u | u | n
Cc1ccc(S(=O)(=O)Nc2ccc3nc(-c4cccc(Cl)c4)oc3c2)cc1 | x | n | x | n | x | x
CC(C)c1ncc([N+](=O)[O-])n1C | n | x | x | x | n | x
O=C(NCC1CC1)c1cc2c(c(-c3cccc(-c4ccccc4F)c3)n1)[C@@H](CCO)N(C(=O)CC1CC1)C2 | x | n | 20.6µM | u | x | u
COc1ccc(S(=O)(=O)c2c(Nc3ccc(C)cc3)sc(C(=O)c3ccc4c(c3)OCO4)c2N)cc1 | x | n | x | n | x | x
CC(=O)N1CCc2c(sc(NC(=O)C3CC3)c2-c2nc3ccccc3s2)C1 | 23µM | u | u | n | u | u
COc1ccc(-c2nnc(CSc3nc4ccccc4c(=O)n3CC(C)C)o2)cc1OC | n | n | u | 21µM | n | u
Cc1ccc(C)c(N2CCN(C3C(=O)Nc4ccccc4-n4nnnc43)CC2)c1 (centres undefined) | x | 15µM | u | 12µM | x | 16µM
N#CN=CN1CC=C(c2ccc(Cl)cc2)CC1 | x | 9.2µM | n | 2.3µM | x | n
CCCOc1ccc(C(=O)Nc2ccc(S(=O)(=O)N3CCN(C)CC3)cc2)cc1 | u | n | n | u | n | n
CC(C)(CC(=O)N1CCN(c2ccc(Cl)cc2)CC1)CC1=NS(=O)(=O)c2ccccc2N1 | n | 14.6µM | u | 4.11µM | n | n
COc1ccc(CCNc2cc(C)nc3c(-c4ccccc4)cnn23)cc1OC | u | n | n | n | n | u
CCc1nc(N2CCCCC2C)c2oc3ccccc3c2n1 (centres undefined) | u | u | u | 7.3µM | u | u
SMILES | MCF10A rereplic | KB-3-1 tox | HT1080-NT tox | KB-V1 cytotox | SW480 rerep | HT1080 IDH1KD tx
O=C(COc1cccnc1[N+](=O)[O-])Nc1cccc(S(=O)(=O)N2CCOCC2)c1 | n | n | n | n | n | n
CCOC(=O)COc1ccc2c(C#N)c3ccccn3c2c1 | 20.6µM | n | n | n | u | n
COc1ccc(NC(NC(=O)c2ccc(OC)cc2)C(Cl)(Cl)Cl)cc1 (centres undefined) | n | n | n | u | n | n
COC(=O)c1ccc(Cl)cc1NC(=O)Nc1nnc(N(C)Cc2ccccc2)s1 | x | n | x | n | x | x
COc1ccc(NC(=O)CSc2ccc(-c3ccco3)nn2)cc1OC | n | n | n | u | n | n
CCC1(OC(=O)CN(C)C)C(=O)OCc2c1cc1n(c2=O)Cc2cc3c(N)cccc3nc2-1 (centres undefined) | n | u | 7.3µM | 2.9µM | u | 7.3µM
Cn1c(=S)oc2ccccc21 | u | n | n | n | n | n
COc1cccc(NC(=O)Cn2c(=O)n(-c3ccccc3)c(=O)c3oc4ccccc4c32)c1 | n | u | u | 20.6µM | n | u
Cc1oc(-c2ccc3c(c2)OCCO3)cc1C(=O)NCC(=O)O | n | n | n | n | n | n
CCC1(C)Cc2c(sc3nnn(Cc4ccccc4Cl)c(=O)c23)CO1 (centres undefined) | 16.4µM | n | n | 20.6µM | n | n
Cc1ccc2c(c1)-c1cc(C)nn1C(c1cc(Br)ccc1O)N2 (centres undefined) | x | u | x | n | x | x
COC(=O)c1ccc(C(=O)NC2CCCc3c2cnn3-c2cc(F)cc(F)c2)nc1 (centres undefined) | 2.9µM | u | u | 10µM | 6.5µM | 16µM
COc1cccc(S(=O)(=O)Nc2cccc(C(=O)N3CCCCCC3)c2)c1 | n | n | n | 14.6µM | n | n
CC1(C)CC(=O)C(C=Nc2ccc(Cl)cn2)=C(O)C1 | n | n | n | n | n | n
Cc1ccc(NC(=O)c2cccc(-n3cnnn3)c2)cc1Cl | u | n | n[9.24 µM] | n | 0.651µM | n
CCCCCC[n+]1ccccc1/C=C/c1ccc(N(C)C)cc1 | x | u | 7.31µM | n | x | 1.16µM
COc1cccc(CN2C(=O)c3cccc(N)c3C2=O)c1 | 18.4µM | n | n | n | u | n
c1csc(CNc2nc(Oc3ccncc3)c3sccc3n2)c1 | x | n | n | u | x | u
Cc1ccc(OCc2ccc(-c3nc(C#N)c(N4CCN(c5cccc(Cl)c5)CC4)o3)o2)cc1 | x | n | x | n | x | x
CCOC(=O)C1C(=O)C(C(C)=O)C(=O)CC1CC(C)SCC (centres undefined) | n | n | n | 21µM | n | n
CCCCN(CCCNC(=O)c1cc(Nc2ccc(OC)c(OC)c2)nc2ccccc12)Cc1ccccc1 | x | u | x | n | x | x
CC(=O)c1c(C)[nH]c(C(=O)NCc2ccccc2F)c1C | n | n | n | n | n | n
